# Measurements reported in PubChem BioAssay AID1347084 (National Center for Advancing Translational Sciences (NCATS), 2019).
# Values joined by “and” are separate entries in the source; they are usually repeats but may differ in a detail not shown here. Identical values can stand only once. Results filed as inconclusive are left out. Active and inactive are the calls of the source. Calls follow the shape of the full dose curve.
# Test: qHTS for Inhibitors of the Functional Ribonucleoprotein Complex (vRNP) of Lymphocytic Choriomeningitis Arenaviruses (LCMV): LCMV Confirmatory Screen - GLuc reporter signal
# Details: LCMV minigenome vRNP, Gaussia luciferase reporter; series mostly up to 53.9 µM; activity change, negative = inhibition: at the top concentration
SMILES,Potency,"activity change, negative = inhibition"
CC[C@@H](C(=O)O)[C@@H]1O[C@@H]([C@@H](C)[C@H](O)[C@H](C)C(=O)[C@H](CC)[C@H]2O[C@]3(C=C[C@@H](O)[C@]4(CC[C@@](C)([C@H]5CC[C@](O)(CC)[C@H](C)O5)O4)O3)[C@H](C)C[C@@H]2C)[C@@H](C)C[C@@H]1C,0.0627 µM (active),
CCCCC/C(C=O)=C\c1ccccc1,,-14.3% (inactive)
O=C(Nc1ccccc1)c1cc([N+](=O)[O-])ccc1Cl,24.3 µM (active),
CCC[C@H](N[C@@H](C)C(=O)N1[C@@H]2CCCC[C@H]2C[C@H]1C(=O)O)C(=O)OCC,,-6.4% (inactive)
O=C(Nc1ccccc1)Nc1ccc(-c2ccc(C(=O)[C@H]3CCC[C@H]3C(=O)O)cc2)cc1,,-16.6% (inactive)
CC12C(=O)OC(=O)C1(C)C1CCC2O1 (configuration not stated),9.68 µM (active),
CC(O)(P(=O)(O)O)P(=O)(O)O,,-11.6% (inactive)
CCOC(=O)OCC/C(SC(=O)OCC)=C(\C)N(C=O)Cc1cnc(C)nc1N,,-12.6% (inactive)
COCCOC(=O)C1=C(C)NC(C)=C(C(=O)OC/C=C/c2ccccc2)C1c1cccc([N+](=O)[O-])c1 (configuration not stated),21.7 µM (active),
CC(=O)OCC(=O)[C@@]12N=C(C)O[C@H]1C[C@H]1[C@@H]3CCC4=CC(=O)C=C[C@]4(C)[C@@H]3[C@@H](O)C[C@@]12C,,34.7% (inactive)
Cc1cccc(-c2[nH]c(C(C)(C)C)nc2-c2ccc3c(c2)OCO3)n1,3.43 µM (active),
Cc1cc(N)c2ccccc2[n+]1CCCCCCCCCC[n+]1c(C)cc(N)c2ccccc21,1.09 µM (active),
COc1ccc(Cc2nccc3cc(OC)c(OC)cc23)cc1OC,1.93 µM (active) and 3.43 µM (active),
CC(C)=CCC/C(C)=C/CC/C(C)=C/CC[C@]1(C)CCc2c(C)c(O)c(C)c(C)c2O1,,-18.6% [at 6 µM] (inactive)
CCC1OC2(C)C(O)C(/C=C/C=C/C=C/c3oc(=O)cc(OC)c3C)OC1(C)C2OC(C)=O (configuration not stated),0.109 µM (active),
O=C1c2ccccc2-n2c1nc1ccccc1c2=O,1.22 µM (active),
CCn1c(-c2nonc2N)nc2cnc(Oc3cccc(NC(=O)c4ccc(OCCN5CCOCC5)cc4)c3)cc21,4.32 µM (active),
CO/C=C(/C(=O)OC)c1ccccc1Oc1cc(Oc2ccccc2C#N)ncn1,4.98 µM (active),
CCC(C)c1nccnc1OC (configuration not stated),,-25.6% [at 110 µM] (inactive)
CCCCC[C@H](O)/C=C/C=C/C/C=C\CCCC(=O)O,,4.12% [at 0.666 µM] (inactive)
COc1cccc(-c2ccc(NC(=O)C3=C(C(=O)O)CCC3)c(F)c2)c1,3.85 µM (active),
CC(O)C(O)[C@H]1CNc2nc(N)[nH]c(=O)c2N1 (some centres not stated),,4.42% (inactive)
FC(F)(F)c1ccc(C=Cc2nc(COc3ccc(CCCCn4ccnn4)cc3)co2)cc1,0.0153 µM (active),
Cc1ccccc1-n1c(Cn2nc(-c3cccc(O)c3)c3c(N)ncnc32)nc2cccc(C)c2c1=O,30.6 µM (active),
CC1=C(C)C(=O)C(CCCCC#CCCCC#CCO)=C(C)C1=O,19.3 µM (active),
CNCCCC1c2ccccc2C=Cc2ccccc21,30.6 µM (active),
CC(=O)[C@H]1CC[C@H]2[C@@H]3CCC4=CC(=O)CC[C@]4(C)[C@H]3CC[C@]12C,24.3 µM (active),
